Data on seven molecules can be found in PubChem BioAssay (NCI).

Compounds without any hit were thinned out: in the full panel of roughly 83,000, 20% have a hit.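 Testing used 96-well plates and a 48-hour single-concentration exposure. Example: -40 means 40% of the starting cells died.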 Unmarked numbers belong to inactive results. Active and inactive are the calls of the source. The calls were made as follows: active = growth percent below 10; inactive = the rest.

Among the test systems are SK-MEL-2 melanoma; EKVX NSCLC; SN12C renal; UO-31 renal; TK-10 renal; ACHN renal; CAKI-1 renal; A498 renal; CCRF-CEM leukemia; MOLT-4 leukemia; SR leukemia; RPMI-8226 leukemia; OVCAR-8 ovarian; OVCAR-5 ovarian; OVCAR-4 ovarian; SK-OV-3 ovarian; IGROV1 ovarian; OVCAR-3 ovarian; HS 578T breast; NCI/ADR-RES ovarian.
Holding throughout (experiment): NCI-60 one-dose screen, 48 h (100 = growth as untreated, 0 = no growth, -100 = all killed)
Common to all, as to settings: 10 µM unless noted

For `CCCCCCC12CCC(=O)N1CCc1cncn12` (stereo not given), the growth in the assay on SK-MEL-2 melanoma is 108%; in the assay with EKVX NSCLC it was 99.9%; with SN12C renal, 102%; in the assay with UO-31 renal, 109%; in the assay on TK-10 renal, 92.5%; in the assay on ACHN renal, 109%. For the same molecule, the growth in the assay on CAKI-1 renal was 109%; with A498 renal, 99.2%; with CCRF-CEM leukemia it was 95.4%; in the assay with MOLT-4 leukemia, 104%; in the assay on SR leukemia, 116%; with RPMI-8226 leukemia, 94.6%. In addition, the growth was 101% in the assay with OVCAR-8 ovarian; 98.7% with OVCAR-5 ovarian; 119% with OVCAR-4 ovarian; 99.2% in the assay with SK-OV-3 ovarian; 105% in the assay on IGROV1 ovarian; 118% in the assay with OVCAR-3 ovarian. In addition, the growth with HS 578T breast is 112%; in the assay with NCI/ADR-RES ovarian it was 104%.
For the molecule `Cc1ccc(NC(=O)Cn2cc(CN3CCN(c4ccnc5cc(Cl)ccc45)CC3)nn2)cc1`, the growth is 114% with SK-MEL-2 melanoma; 80.7% in the assay with EKVX NSCLC; 93.9% in the assay with SN12C renal; 62.7% in the assay with UO-31 renal; 95.4% with TK-10 renal; 81.1% in the assay with ACHN renal. In addition, the growth with CAKI-1 renal was 73.1%; in the assay on A498 renal it was 88%; with CCRF-CEM leukemia, -31.6% (active); in the assay with MOLT-4 leukemia it was -15.7% (active); in the assay with SR leukemia, 60.2%; with RPMI-8226 leukemia it was 64.7%. In addition, the growth with OVCAR-8 ovarian is 89.8%; in the assay with OVCAR-5 ovarian, 95.5%; with OVCAR-4 ovarian, 76.6%; in the assay on SK-OV-3 ovarian, 68.4%; in the assay with IGROV1 ovarian it was 91.1%; with OVCAR-3 ovarian, 91.3%. Besides, the growth is 83.2% in the assay with HS 578T breast and 89.1% in the assay with NCI/ADR-RES ovarian.
`COCCOc1cc2ncnc(N3CCN(c4cc(S(C)(=O)=O)c(C)cc4Cl)CC3)c2cc1OCCOC`: the growth in the assay with SK-MEL-2 melanoma is 95.3%; in the assay with EKVX NSCLC, 90.4%; in the assay on SN12C renal, 87.2%; in the assay on UO-31 renal, 61.8%; in the assay with TK-10 renal, 104%; in the assay on ACHN renal, 100%. Besides, the growth in the assay on CAKI-1 renal was 101%; in the assay with A498 renal, 88.2%; in the assay on CCRF-CEM leukemia, 89.5%; in the assay on MOLT-4 leukemia it was 79.4%; with SR leukemia it was 77%; in the assay with RPMI-8226 leukemia, 76%. Moreover, the growth in the assay with OVCAR-8 ovarian was 83.2%; in the assay on OVCAR-5 ovarian, 109%; with OVCAR-4 ovarian, 103%; in the assay with SK-OV-3 ovarian, 105%; with IGROV1 ovarian, 98%; with OVCAR-3 ovarian, 96.1%. Further, the growth was 90.6% with HS 578T breast and 83.2% with NCI/ADR-RES ovarian.
Turning to `O=C1c2ccccc2-c2c1c1c(=O)[nH]c3ccccc3c1n2Cc1ccccc1`, the growth with SK-MEL-2 melanoma is 75.2%; with EKVX NSCLC, 51.9%; in the assay with SN12C renal, 69.9%; in the assay on UO-31 renal it was 78.3%; in the assay with TK-10 renal, 75.7%; with ACHN renal, 46.6%. For the same molecule, the growth with CAKI-1 renal is 2.5% (active); in the assay on A498 renal, 0.459% (active); in the assay with CCRF-CEM leukemia it was 87.4%; with MOLT-4 leukemia, 64.9%; in the assay on SR leukemia, 55.4%; in the assay on RPMI-8226 leukemia it was 80.3%. The growth in the assay with OVCAR-8 ovarian is 63.2%; in the assay on OVCAR-5 ovarian, 56.5%; in the assay on OVCAR-4 ovarian, 35%; with SK-OV-3 ovarian, 76.3%; in the assay on IGROV1 ovarian, 71.5%; with OVCAR-3 ovarian, 77.2%. Also, the growth in the assay with HS 578T breast was -15% (active); with NCI/ADR-RES ovarian it was 67.9%.
Turning to `CN1CCN(c2cc(Nc3cc(C4CC4)[nH]n3)nc(Nc3ccc(CC(=O)NCc4cccc(F)c4)cc3)n2)CC1`, the growth with SK-MEL-2 melanoma was 48.9%; with EKVX NSCLC, 50.3%; in the assay with SN12C renal, 23.5%; with UO-31 renal, 36.8%; in the assay with TK-10 renal, 34.5%; in the assay on ACHN renal, 45.9%. Also, the growth in the assay with CAKI-1 renal is 5.36% (active); in the assay with A498 renal, -28.7% (active); in the assay with CCRF-CEM leukemia, 36.8%; in the assay on MOLT-4 leukemia it was 16%; with SR leukemia, 30.3%; in the assay on RPMI-8226 leukemia, 54.3%. Besides, the growth is 40.7% with OVCAR-8 ovarian; 11% in the assay with OVCAR-5 ovarian; 43.9% in the assay on OVCAR-4 ovarian; 24% with SK-OV-3 ovarian; -13.8% (active) with IGROV1 ovarian; 41.7% in the assay on OVCAR-3 ovarian. Moreover, the growth was -6.93% (active) in the assay with HS 578T breast and 94.4% in the assay on NCI/ADR-RES ovarian.
As to `COC(=O)[C@]12CCC(C)(C)C[C@H]1[C@H]1/C(=N/OCCc3nn[nH]n3)C[C@@H]3[C@@]4(C)CC[C@H](OC(C)=O)C(C)(C)[C@@H]4CC[C@@]3(C)[C@]1(C)CC2`, the growth with SK-MEL-2 melanoma was 58.8%; in the assay with EKVX NSCLC, 35.6%; in the assay on SN12C renal, 39%; with UO-31 renal it was 15.5%; in the assay with TK-10 renal, 55.6%; in the assay on ACHN renal it was 32.8%. For the same molecule, the growth was 39.8% in the assay with CAKI-1 renal; -19% (active) with A498 renal; 33.5% in the assay on CCRF-CEM leukemia; 27.6% in the assay with MOLT-4 leukemia; 31.8% in the assay with SR leukemia; 22.6% with RPMI-8226 leukemia. Besides, the growth was 29.7% in the assay on OVCAR-8 ovarian; 74.4% in the assay with OVCAR-5 ovarian; 25.3% with OVCAR-4 ovarian; 58.7% in the assay with SK-OV-3 ovarian; 30.9% in the assay with IGROV1 ovarian; 31.8% in the assay with OVCAR-3 ovarian. Further, the growth in the assay on HS 578T breast was 48.3%; in the assay on NCI/ADR-RES ovarian it was 30.1%.
As for `C=C(C)[C@@H]1CCC[C@]2(COS(=O)(=O)c3ccc(C)cc3)CC[C@]3(C)[C@@H](CC[C@@H]4[C@@]5(C)CCCNC(C)(C)[C@@H]5CC[C@]43C)[C@@H]12`, the growth was 83.1% in the assay with SK-MEL-2 melanoma; 9.77% (active) in the assay with EKVX NSCLC; -94.4% (active) in the assay with SN12C renal; 61% in the assay with UO-31 renal; 43.2% in the assay on TK-10 renal; 44.6% in the assay on ACHN renal. Also, the growth was -68.3% (active) in the assay with CAKI-1 renal; 81.3% with A498 renal; 1.15% (active) in the assay on CCRF-CEM leukemia; -11.1% (active) with MOLT-4 leukemia; -46.1% (active) with SR leukemia; -14.8% (active) with RPMI-8226 leukemia. Moreover, the growth in the assay with OVCAR-8 ovarian is -77.6% (active); with OVCAR-5 ovarian it was 63.3%; in the assay on OVCAR-4 ovarian, -64.4% (active); in the assay on SK-OV-3 ovarian, 98.7%; in the assay with IGROV1 ovarian, -87.1% (active); in the assay on OVCAR-3 ovarian it was -87.7% (active). Moreover, the growth is 61.4% in the assay on HS 578T breast and -3.42% (active) in the assay on NCI/ADR-RES ovarian.
